Among the data in PubChem BioAssay (EPA / NIEHS) are outcome and AC50 values, retold here.

Records with an inconclusive call do not appear. The source made the active and inactive calls. The calls were made as follows, unless noted: active = hit-call score of the fitted dose curve at least 0.9, where 1 is the maximum; inactive = score below 0.9.

Test [1] in a line: ATG_PXRE_CIS: Attagene CIS-FACTORIAL HepG2 Assay for human Pregnane X Receptor Element (PXRE) (AID 2282957). Particulars: HepG2 Attagene CIS-FACTORIAL PXRE reporter, mRNA; actives raise or lower the signal. In a few lines: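 Transfect HepG2 with MRTUs (cis promoter elements); dose chemical, incubate 24 h; isolate RNA, RT with oligo(dT), PCR, 6-FAM label, HpaI cut, CE. Gain/loss fit vs DMSO.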

A short description of test [2]: ATG_PPRE_CIS: Attagene CIS-FACTORIAL HepG2 Assay for human Peroxisome Proliferator-activated Response Element (PPRE) (AID 2282958). The note with it: HepG2 PPRE cis-element reporter, Attagene transcription factor profiling; actives raise or lower the signal. The essentials: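 Read-out: fluorescent reporter mRNA fragments resolved by capillary electrophoresis after RT-PCR. HepG2 cells carried transiently transfected PPRE-driven cis reporter constructs and were dosed for 24 h; gain or loss of signal fitted relative to DMSO.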

The nature of test [3]: ATG_RORE_CIS: Attagene CIS-FACTORIAL HepG2 Assay for human RAR-related Orphan Receptor Element (RORE) (AID 2282959). Particulars: HepG2 Attagene cis-factorial RORE reporter, mRNA; actives raise or lower the signal. The essentials:
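Readout: fluorescent reporter mRNA by RT-PCR plus capillary electrophoresis, 24 h after dosing transfected HepG2 cells. Endogenous transcription factor activity on a cis promoter element is measured. Gain or loss of signal fitted against DMSO.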

A short description of test [4]: ATG_Sox_CIS: Attagene CIS-FACTORIAL HepG2 Assay for human SRY-box transcription factor (SOX) (AID 2282960). The note with it: HepG2 Attagene cis-factorial SOX reporter, mRNA; actives raise or lower the signal. The essentials:
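Read-out: fluorescent RT-PCR products of SOX1-linked reporter transcripts resolved by capillary electrophoresis, fitted bidirectionally against DMSO. Transiently transfected HepG2 cells, 24 h after chemical exposure, endogenous transcription factor activity.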

For test [5], the target named is Transcription factor Sp1 (Homo sapiens) (UniProt P08047). Kind of test: ATG_Sp1_CIS: Attagene CIS-FACTORIAL HepG2 Assay for human Specificity Protein 1 (Sp1) (AID 2282961). Particulars: HepG2 Sp1 cis-reporter transcription, actives raise or lower the signal. In a few lines: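 Read-out: fluorescence of 6-FAM-labeled, HpaI-digested RT-PCR products separated by capillary electrophoresis. HepG2 cells carried transfected cis-element reporter units and were exposed to chemicals for 24 h; gain or loss of signal fitted relative to DMSO.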
Sequence of Transcription factor Sp1 (Homo sapiens) (P08047 whole entry, looked up): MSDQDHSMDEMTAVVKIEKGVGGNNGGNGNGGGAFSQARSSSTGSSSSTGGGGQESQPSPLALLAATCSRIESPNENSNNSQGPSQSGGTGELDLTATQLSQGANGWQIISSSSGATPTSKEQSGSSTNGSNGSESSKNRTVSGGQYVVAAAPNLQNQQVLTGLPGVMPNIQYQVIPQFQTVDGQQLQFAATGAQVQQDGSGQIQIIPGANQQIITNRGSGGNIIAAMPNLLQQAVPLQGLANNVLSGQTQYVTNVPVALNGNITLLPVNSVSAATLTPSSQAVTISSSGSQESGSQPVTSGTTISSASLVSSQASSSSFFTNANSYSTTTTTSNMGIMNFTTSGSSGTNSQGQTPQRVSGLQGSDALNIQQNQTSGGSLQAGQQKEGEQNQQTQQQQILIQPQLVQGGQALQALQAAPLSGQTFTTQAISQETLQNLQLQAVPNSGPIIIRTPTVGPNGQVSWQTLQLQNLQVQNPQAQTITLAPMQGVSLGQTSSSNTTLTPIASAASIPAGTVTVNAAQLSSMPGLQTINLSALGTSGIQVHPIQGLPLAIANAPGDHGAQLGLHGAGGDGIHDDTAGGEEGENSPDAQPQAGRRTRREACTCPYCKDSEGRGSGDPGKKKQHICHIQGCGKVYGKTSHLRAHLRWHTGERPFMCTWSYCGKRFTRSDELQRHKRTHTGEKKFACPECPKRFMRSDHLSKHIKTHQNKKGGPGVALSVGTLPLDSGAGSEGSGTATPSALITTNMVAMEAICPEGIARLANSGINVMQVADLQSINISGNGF

Test [6] can be described thus: ATG_SREBP_CIS: Attagene CIS-FACTORIAL HepG2 Assay for human Sterol Regulatory Element Binding (SREBP) (AID 2282962). Particulars: HepG2 Attagene cis-factorial SREBP reporter, mRNA; actives raise or lower the signal. The essentials: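 HepG2 cells transiently transfected with multiplexed cis-element reporter units report endogenous transcription factor activity. After 24 h of chemical exposure, reporter mRNA was quantified by RT-PCR, 6-FAM labelling, HpaI digestion and capillary electrophoresis; bidirectional fits used DMSO as baseline.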

Test [7] concerns the target Signal transducer and activator of transcription 3 (Homo sapiens) (UniProt P40763). In words: ATG_STAT3_CIS: Attagene CIS-FACTORIAL HepG2 Assay for human Signal Transducer and Activator of Transcription 3 (STAT3) (AID 2282963). The note with it: HepG2, Attagene cis-factorial STAT3 reporter transcription; actives raise or lower the signal. The essentials:
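Values derive from bidirectional fits relative to DMSO of reporter mRNA levels, measured by RT-PCR with capillary electrophoresis, in HepG2 cells carrying transiently transfected cis-regulated reporter units and exposed 24 h.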

Test [8] in a line: ATG_TA_CIS: Attagene CIS-FACTORIAL HepG2 Assay for human TA Basal Promoter (AID 2282964). Particulars: HepG2 Attagene CIS-factorial TA basal promoter reporter; actives raise or lower the signal. In a few lines: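 Read-out: fluorescent reporter-transcript fragments resolved by capillary electrophoresis after RT-PCR and HpaI digestion. Source: HepG2 cells carrying transiently transfected multi-reporter cis constructs, treated 24 h. Endpoint fitted bidirectionally relative to DMSO.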

Test [9] in a line: ATG_TCF_b_cat_CIS: Attagene CIS-FACTORIAL HepG2 Assay for human T-Cell-Factor with beta-catenin (TCF/b-cat) (AID 2282965). The note with it: HepG2 TCF/beta-catenin cis-reporter transcription, actives raise or lower the signal. The essentials:
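HepG2, transient MRTU transfection, cis-element-driven reporters (endogenous TFs). 24 h compound exposure. Readout: reporter mRNA by RT-PCR + 6-FAM primer extension, HpaI digest, capillary electrophoresis. Gain/loss fit vs DMSO baseline.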

Test [10] is described as follows: ATG_TAL_CIS: Attagene CIS-FACTORIAL HepG2 Assay for human TAL Basal Promoter (AID 2282966).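 Also: background control endpoint measuring basal TAL promoter reporter mRNA not a specific factor.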 The note with it: HepG2 Attagene cis-factorial TAL promoter reporter; actives raise or lower the signal. In a few lines:
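Fluorescence of labelled reporter cDNA fragments, resolved by capillary electrophoresis, gave the readout. Human HepG2 liver cells carried transiently transfected cis-element reporter units and were treated for 24 hours; activity was fitted bidirectionally against DMSO.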

The nature of test [11]: ATG_TGFb_CIS: Attagene CIS-FACTORIAL HepG2 Assay for human Transforming Growth Factor (TGF) (AID 2282967). The note with it: HepG2 Attagene CIS TGFb reporter, mRNA transcription; actives raise or lower the signal. The essentials: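 Transient MRTU transfection of HepG2 (FuGene 6). Dose 24 h. TriZol RNA, oligo(dT) RT, PCR, 6-FAM primer extension, HpaI cut, CE. Bidirectional fit, DMSO = baseline.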

Test [12] deals with Steroid hormone receptor ERR1 (Homo sapiens) (UniProt P11474). In words: ATG_ERRa_TRANS: Attagene TRANS-FACTORIAL HepG2 Assay for human Estrogen-Related Receptor alpha (ERRa) (AID 2282971; active = hit-call score of the fitted dose curve at least 0.9, where 1 is the maximum). Particulars: HepG2 Attagene TRANS reporter, ERRa transactivation. The essentials:
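Reporter transcript induction was quantified by RT-PCR and capillary electrophoresis of FAM-labelled, HpaI-cut products after 24 h treatment of HepG2 cells carrying transiently transfected GAL4-UAS reporter units and an exogenous ERRa-Gal4 fusion; activity scored as increase over DMSO.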

For test [13], the target named is X-box-binding protein 1 (Homo sapiens) (UniProt P17861). Kind of test: ATG_Xbp1_CIS: Attagene CIS-FACTORIAL HepG2 Assay for human X-box Binding Protein 1 (XBP1) (AID 2282972). Particulars: HepG2 XBP1 cis-element reporter, Attagene multiplex; actives raise or lower the signal. In a few lines:
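HepG2 cells transiently transfected with cis-regulated multiple reporter transcription units; endogenous transcription factor activity measured 24 hours after chemical dosing. Reporter mRNA quantified by RT-PCR, 6-FAM primer extension, HpaI digestion and capillary electrophoresis; bidirectional fitting versus DMSO.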

The nature of test [14]: ATG_M_19_TRANS: Attagene TRANS-FACTORIAL HepG2 Assay for M19 Transcription Factor (Internal Marker) (AID 2282974; active = hit-call score of the fitted dose curve at least 0.9, where 1 is the maximum). The note with it: HepG2 Attagene TRANS-FACTORIAL M19 internal marker reporter. The essentials:
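24 h chemical exposure of transiently transfected HepG2 (MRTU library). RNA → oligo(dT) RT → PCR → 6-FAM labelling → HpaI cut → CE fluorescence. Positive-direction fit vs DMSO baseline; background internal-marker readout.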

Test [15] has as its target Estrogen-related receptor gamma (Homo sapiens) (UniProt P62508). In words: ATG_ERRg_TRANS: Attagene TRANS-FACTORIAL HepG2 Assay for human Estrogen-Related Receptor gamma (ERRg) (AID 2282977; active = hit-call score of the fitted dose curve at least 0.9, where 1 is the maximum;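 also: hits increase reporter signal over DMSO so potencies reflect activators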). Particulars: HepG2 Attagene TRANS reporter, ERRg transactivation. The essentials: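 Transient HepG2 transfectants, 24 h compound exposure, GAL4-UAS reporter mRNA by RT-PCR/6-FAM labelling/capillary electrophoresis; positive direction vs DMSO.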

Test [16] can be described thus: ATG_VDRE_CIS: Attagene CIS-FACTORIAL HepG2 Assay for human Vitamin D Receptor Element (VDRE) (AID 2282968). The note with it: HepG2 VDRE cis-reporter transcription, actives raise or lower the signal. The essentials: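 Cell-based multiplexed reporter format in human liver HepG2 cells, 24 h post-dose. Fluorescence from capillary electrophoresis of reporter cDNA gives the signal, with DMSO as negative control and baseline.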

For test [17], the target named is Nuclear receptor subfamily 1 group I member 3 (Homo sapiens) (UniProt Q14994). Kind of test: ATG_CAR_TRANS: Attagene TRANS-FACTORIAL HepG2 Assay for human Constitutive Androstane Receptor (CAR) (AID 2282969; active = hit-call score of the fitted dose curve at least 0.9, where 1 is the maximum;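 also: activators raise reporter mRNA above DMSO so AC50 marks induction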). Particulars: HepG2 Attagene TRANS-FACTORIAL CAR reporter. In a few lines: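 HepG2 cells transiently transfected with GAL4-UAS reporter units; TRANS format reads activity of exogenous chimeric NR-Gal4 protein. After 24 h dosing, reporter mRNA quantified by RT-PCR, 6-FAM labelling and capillary electrophoresis; gain of signal fitted against DMSO.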
Sequence of Nuclear receptor subfamily 1 group I member 3 (Homo sapiens) (Q14994 whole entry, looked up, the tested form may be a part): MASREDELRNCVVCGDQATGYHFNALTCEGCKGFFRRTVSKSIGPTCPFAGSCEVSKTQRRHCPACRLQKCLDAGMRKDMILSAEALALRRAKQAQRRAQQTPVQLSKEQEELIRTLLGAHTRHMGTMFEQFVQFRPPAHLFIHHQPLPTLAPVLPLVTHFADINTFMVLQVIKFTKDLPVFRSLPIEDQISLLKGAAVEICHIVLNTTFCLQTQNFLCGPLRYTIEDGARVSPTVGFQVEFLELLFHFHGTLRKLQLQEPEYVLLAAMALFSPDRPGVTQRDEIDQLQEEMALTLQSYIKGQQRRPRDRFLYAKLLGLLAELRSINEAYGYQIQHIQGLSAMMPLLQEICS

Test [18] concerns the target Estrogen receptor (Homo sapiens) (UniProt P03372). Kind of test: ATG_ERa_TRANS: Attagene TRANS-FACTORIAL HepG2 Assay for human Estrogen Receptor alpha (ERa) (AID 2282970; active = hit-call score of the fitted dose curve at least 0.9, where 1 is the maximum). The note with it: HepG2 Attagene TRANS ERa GAL4 reporter, mRNA. The essentials: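 Human liver HepG2, transient transfection of multiple GAL4-UAS reporter units; TRANS format (exogenous NR-Gal4 chimera). 24 h dosing. Readout: reporter mRNA, RT-PCR, 6-FAM primer extension, HpaI digest, capillary electrophoresis. Positive direction vs DMSO.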

Test [19] can be described thus: ATG_GAL4_TRANS: Attagene TRANS-FACTORIAL HepG2 Assay for GAL4 (Internal Marker) (AID 2282976; active = hit-call score of the fitted dose curve at least 0.9, where 1 is the maximum). The note with it: HepG2 Attagene TRANS GAL4 internal marker reporter. The essentials:
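First, HepG2 cells were transfected with reporter units under GAL4-UAS control. Next, they were treated with chemical for 24 h. Finally, RNA was reverse-transcribed, PCR-amplified, FAM-labelled and resolved by capillary electrophoresis, with induction scored against DMSO.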

Sequence of X-box-binding protein 1 (Homo sapiens) (P17861 whole entry, looked up): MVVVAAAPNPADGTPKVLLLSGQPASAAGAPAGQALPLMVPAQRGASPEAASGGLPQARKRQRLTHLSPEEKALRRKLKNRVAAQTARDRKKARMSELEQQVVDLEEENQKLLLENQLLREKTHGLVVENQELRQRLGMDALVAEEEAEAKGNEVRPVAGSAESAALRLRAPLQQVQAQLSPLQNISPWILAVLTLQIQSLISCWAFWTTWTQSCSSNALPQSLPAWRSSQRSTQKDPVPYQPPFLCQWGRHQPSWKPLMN
Sequence of Estrogen receptor (Homo sapiens) (P03372 whole entry, looked up, the tested form may be a part): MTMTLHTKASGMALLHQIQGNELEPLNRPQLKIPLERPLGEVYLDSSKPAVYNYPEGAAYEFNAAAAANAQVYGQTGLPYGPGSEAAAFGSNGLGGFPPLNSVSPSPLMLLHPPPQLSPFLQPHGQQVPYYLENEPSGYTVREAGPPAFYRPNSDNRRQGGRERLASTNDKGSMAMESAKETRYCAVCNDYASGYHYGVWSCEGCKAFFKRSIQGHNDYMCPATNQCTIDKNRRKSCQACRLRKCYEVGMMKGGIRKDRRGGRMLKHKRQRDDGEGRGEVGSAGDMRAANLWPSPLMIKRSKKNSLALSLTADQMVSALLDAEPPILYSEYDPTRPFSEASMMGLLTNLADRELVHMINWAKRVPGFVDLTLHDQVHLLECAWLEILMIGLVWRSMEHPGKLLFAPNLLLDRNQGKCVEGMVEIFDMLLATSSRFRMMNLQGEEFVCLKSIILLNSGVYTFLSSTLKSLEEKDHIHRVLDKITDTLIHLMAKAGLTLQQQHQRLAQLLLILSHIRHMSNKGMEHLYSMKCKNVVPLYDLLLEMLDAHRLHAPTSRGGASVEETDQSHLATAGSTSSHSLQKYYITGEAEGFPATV
Sequence of Signal transducer and activator of transcription 3 (Homo sapiens) (P40763 whole entry, looked up): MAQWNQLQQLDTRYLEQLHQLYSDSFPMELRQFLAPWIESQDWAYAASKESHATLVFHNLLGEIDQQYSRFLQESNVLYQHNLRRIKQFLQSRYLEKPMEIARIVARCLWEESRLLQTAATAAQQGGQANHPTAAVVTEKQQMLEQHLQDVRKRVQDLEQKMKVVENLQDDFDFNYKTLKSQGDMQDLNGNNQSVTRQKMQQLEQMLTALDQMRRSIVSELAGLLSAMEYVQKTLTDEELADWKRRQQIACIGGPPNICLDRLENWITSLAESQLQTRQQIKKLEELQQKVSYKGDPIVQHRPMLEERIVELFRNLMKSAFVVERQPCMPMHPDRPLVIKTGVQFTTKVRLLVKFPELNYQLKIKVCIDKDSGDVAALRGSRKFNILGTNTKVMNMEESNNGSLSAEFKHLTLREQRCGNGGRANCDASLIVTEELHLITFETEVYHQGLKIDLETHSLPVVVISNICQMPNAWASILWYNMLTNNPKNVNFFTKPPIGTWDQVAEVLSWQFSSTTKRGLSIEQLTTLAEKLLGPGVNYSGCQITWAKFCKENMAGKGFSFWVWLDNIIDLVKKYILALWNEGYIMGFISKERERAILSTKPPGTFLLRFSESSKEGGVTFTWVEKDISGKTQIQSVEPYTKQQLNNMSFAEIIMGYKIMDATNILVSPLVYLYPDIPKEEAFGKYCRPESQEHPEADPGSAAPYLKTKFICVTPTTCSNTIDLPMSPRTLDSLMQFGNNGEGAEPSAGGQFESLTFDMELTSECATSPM
Sequence of Steroid hormone receptor ERR1 (Homo sapiens) (P11474 whole entry, looked up, the tested form may be a part): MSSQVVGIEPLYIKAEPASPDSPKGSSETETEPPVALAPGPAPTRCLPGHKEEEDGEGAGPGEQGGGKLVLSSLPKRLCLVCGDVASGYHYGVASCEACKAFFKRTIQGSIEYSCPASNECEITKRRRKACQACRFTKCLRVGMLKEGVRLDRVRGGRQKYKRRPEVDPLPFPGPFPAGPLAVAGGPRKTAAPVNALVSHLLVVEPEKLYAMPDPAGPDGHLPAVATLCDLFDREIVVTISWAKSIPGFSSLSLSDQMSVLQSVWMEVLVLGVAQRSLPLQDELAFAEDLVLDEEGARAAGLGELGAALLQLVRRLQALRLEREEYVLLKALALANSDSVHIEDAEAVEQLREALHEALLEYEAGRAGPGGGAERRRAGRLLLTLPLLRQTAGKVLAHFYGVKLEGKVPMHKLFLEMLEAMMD
Sequence of Estrogen-related receptor gamma (Homo sapiens) (P62508 whole entry, looked up, the tested form may be a part): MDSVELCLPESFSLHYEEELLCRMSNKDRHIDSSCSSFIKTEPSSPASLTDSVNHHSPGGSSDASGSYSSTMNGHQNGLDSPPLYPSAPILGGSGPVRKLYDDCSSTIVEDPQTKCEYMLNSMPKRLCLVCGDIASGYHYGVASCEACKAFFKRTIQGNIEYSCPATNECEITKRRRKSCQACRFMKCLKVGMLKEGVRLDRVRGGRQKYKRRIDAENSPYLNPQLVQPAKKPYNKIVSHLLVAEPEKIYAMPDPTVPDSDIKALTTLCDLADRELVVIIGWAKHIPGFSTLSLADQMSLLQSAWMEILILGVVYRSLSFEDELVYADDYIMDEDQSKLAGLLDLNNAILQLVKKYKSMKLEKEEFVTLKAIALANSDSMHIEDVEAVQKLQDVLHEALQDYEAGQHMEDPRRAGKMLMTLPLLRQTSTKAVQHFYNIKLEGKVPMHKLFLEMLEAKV

`Cn1c([N+](=O)[O-])cnc1COC(N)=O`: the compound was classed as inactive in [1], in [2], in [3], in test [4], in test [5] and in test [6]. The compound was classed as inactive in [7], in test [8], in test [9], in test [10], in [11] and in test [12]. Moreover, the outcome in test [13], in test [14] and in test [15] was inactive.

Broadly, the AC50 is the concentration giving half of the maximal activity seen. For the compound `CCN(Cc1cccc(S(=O)(=O)O)c1)c1ccc(C(=C2C=CC(=[N+](CC)Cc3cccc(S(=O)(=O)[O-])c3)C=C2)c2ccccc2)cc1`, the outcome in test [2], in test [4], in [5], in test [6], in test [7] and in [8] was inactive. The compound was classed as inactive in test [10], in [16], in test [17], in test [18], in test [13] and in [19]. For the same compound, the AC50 in test [11] was 37.4 µM (active).

In the case of `CCCCNc1ccc(NCCCC)c2c1C(=O)c1ccccc1C2=O`, the AC50 in [1] was 0.886 µM (active). Besides, the call in [2], in test [3], in test [4], in [5], in test [6] and in [7] was inactive. Moreover, the compound was classed as inactive in [8], in [9], in [10], in [11], in test [16] and in [18]. The compound was classed as inactive in [13] and in [14].

Turning to `FC(F)=C(F)OC(F)(F)C(F)(F)C(F)(F)F`, the compound was called inactive in test [2], in [3], in test [4], in test [5], in test [6] and in [7]. In addition, the compound was classed as inactive in [9], in [10], in test [11], in test [16], in test [13] and in [14]. In addition, the compound was called inactive in test [19].

In the case of `CC(C)(C)c1ccc(-c2ccc(C(C)(C)C)cc2)cc1`, the compound was classed as inactive in [1], in test [2], in test [3], in test [4], in test [5] and in test [7]. Besides, the result in test [8], in test [9], in [10], in test [11], in test [18] and in test [13] was inactive.
